Measured values reported in PubChem BioAssay (NCI).
About 83,000 compounds went through this panel and 20% of them were active in at least one assay; those are over-represented in the sample as a whole.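 Compound tested at a single concentration for 48 hours in 96-well plates; a percent growth value below 10 was scored as active.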 Calls of active or inactive are those of the source.

test system: HCT-116 colon; experiment: NCI-60 one-dose screen, 48 h (100 = growth as untreated, 0 = no growth, -100 = all killed); details: 10 µM unless noted

SMILES	growth
COC(=O)c1cc(-c2ccc(S(C)(=O)=O)cc2)[nH]c1N/N=C/c1c(Cl)cccc1Cl	11.4% (inactive)
Cc1cccnc1NC(=S)Nc1ncccc1C	101% (inactive)
O=C(c1ccc(-c2ccccc2)cc1)c1ccc([N+](=O)[O-])cc1	92.6% (inactive)
O=Nc1c(-c2c(O)[nH]c3ncccc23)[nH]c2ccccc12	36.9% (inactive)
CO[C@H]1/C=C(/C)CCC[C@H](C)[C@H](O)[C@@H](C)C(=O)C(C)(C)[C@@H](O)CC(=O)O[C@@H]1/C(C)=C/c1csc(C)n1	9.39% (active)
COc1ccc(-c2nc(/C=C3\SC(=NCc4ccccc4)NC3=O)c3ccccn23)cc1	-97.2% (active)
COc1ccc2c3c([nH]c2c1)C(=O)c1nc(C)ccc1C3=O	30.3% (inactive)
COc1cc(-c2cc(-c3ccc(N(C)C)cc3)nc(N3CCC(O)CC3)c2C#N)cc(OC)c1OC	-38.9% (active)
Cn1ccc2c3c(ccc21)CC3=O	101% (inactive)
COc1ccc2[nH]cc(C(c3cc(F)cc(F)c3)c3c[nH]c4ccc(OC)cc34)c2c1	52.9% (inactive)
CCOC(=O)CNP(=O)(OC[C@@H](Cc1ccccc1)NC(=O)c1cc2ccccc2s1)Oc1ccccc1 (some centres undefined)	71.9% (inactive)
N#Cc1c(NC(=O)c2ccccc2)sc2c1CCC(=O)C2	5.81% (active)
O=C1Nc2ccccc2/C1=C\c1nc(-c2ccccc2)n2ccccc12	76.3% (inactive)
COc1ccc2c(c1)[n+]([O-])c(C(=O)/C=C/C=C(\Cl)c1cc(OC)c(OC)c(OC)c1)c(C)[n+]2[O-]	80.6% (inactive)
